As a reminder, the AC50 is the midpoint of the concentration-response curve, whichever way the signal moves. As usually defined, the viability is a read-out of living cells in per cent, often relative to untreated cells. Broadly, the IC50 is the concentration at which inhibition is half-maximal.

Inconclusive results are not listed. Calls of active or inactive are those of the source.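 The calls were made as follows, unless noted: active = normalized viability below 100% at a tested concentration; inactive = the rest.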

The nature of test [1]: growth inhibition of DIPG glioma cells, dose response, cell-based, SU-DIPG-XIII, MIPE4.0, CellTiter-Glo, qHTS (AID 1347061; cut-off not given, nearly all actives have AC50 up to about 37 µM;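 also: cells exposed to compound for 48 hours before readout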). The conditions noted are these: SU-DIPG-XIII viability, CellTiter-Glo ATP luminescence. (In general: In ATP-based viability assays light output follows the ATP content of the culture.)
The nature of test [2]: growth inhibition of DIPG glioma cells, dose response, cell-based, SU-DIPG-IV, MIPE4.0, CellTiter-Glo, qHTS (AID 1347063; cut-off not given, nearly all actives have AC50 up to about 30 µM;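 also: compound exposure lasted 48 hours before the viability readout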). The conditions noted are these: SU-DIPG-IV viability, CellTiter-Glo ATP luminescence.
Test [3] is described as follows: SU-DIPG-VI glioma cell viability, MIPE4.0 library, CellTiter-Glo luminescence, qHTS (AID 1347066; cut-off not given, nearly all actives have AC50 up to about 30 µM;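 also: cells exposed to compound for 48 hours before readout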). The conditions noted are these: CellTiter-Glo ATP luminescence.
Test [4] is described as follows: modifiers of HSF1 nuclear foci, imaging, Selleck Cancer Library (AID 1347162; in the data active = plate-normalised HSF1 focus index below about 0.46). The conditions noted are these: human cells, at 10 µM; SSMD: measured here: HSF1 foci SSMD mean; cell count: measured here: cell number; plate-normalised HSF1 focus index: stronger effect = lower value.
Test [5] can be described thus: viability loss in pontine glioma line – cell-based, SU-DIPG-XXV, MIPE5.0, CellTiter-Glo, qHTS, dose response (AID 1347065; cut-off not given, nearly all actives have AC50 up to about 26 µM;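 also: cells exposed to compound for 48 hours before ATP readout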). The conditions noted are these: CellTiter-Glo ATP luminescence.
Test [6] can be described thus: SU-DIPG-XXV glioma cell viability, MIPE5.0 library, qHTS (AID 1347068; cut-off not given, nearly all actives have IC50 up to about 30 µM;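 as to IC50: cells exposed to compound for 48 hours before viability readout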). On the technique in general: In qHTS, concentration-response curves come from the screen itself.
Test [7] is described as follows: sensitizers of A549 cells to miR-34 induction, primary screen, imaging, A549 dox-inducible miR-34, nuclei and caspase counts (AID 1347080;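 active = compounds whose cell count with miR-34 switched on is under 0.7 times the count with it off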). The conditions noted are these: A549 miR-34 inducible, Hoechst nuclei count, 48 h.
The nature of test [8]: survival rescue of mitochondrial mutant cells in low glucose, primary screen, MELAS cybrids, Rieske KO mouse fibroblasts, CellTiter-Glo (AID 1508586;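 active = mean z-score across replicates of 1.96 or higher in either the MELAS or the Rieske mutant cell line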;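 also: z relative to plate mean and SD of compound and empty wells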).
A short description of test [9]: ovarian cancer cell viability with rucaparib, profiling panel, oncology-focused library, rucaparib conditional (AID 1508598). The conditions noted are these: patient-derived ovarian cancer cells, CellTiter-Glo viability, 144 h, stronger effect = lower value.
Where [10] appears, read: at 0.000305 µM, OCI-C5x cells, with rucaparib 10 µM, 100% = cells with rucaparib alone.
The mark [11] stands for this setting: at 0.000305 µM, OCI-C5x cells, without rucaparib.
Setting [12] is: at 0.000305 µM, OCI-P5x cells, with rucaparib 20 µM, 100% = cells with rucaparib alone.
[13] abbreviates: at 0.000305 µM, OCI-P5x cells, without rucaparib.
[14] abbreviates: at 0.00122 µM, OCI-C5x cells, with rucaparib 10 µM, 100% = cells with rucaparib alone.
[15] abbreviates: at 0.00122 µM, OCI-C5x cells, without rucaparib.
The mark [16] stands for this setting: at 0.00122 µM, OCI-P5x cells, with rucaparib 20 µM, 100% = cells with rucaparib alone.
[17] abbreviates: at 0.00122 µM, OCI-P5x cells, without rucaparib.
Where [18] appears, read: at 0.00488 µM, OCI-C5x cells, with rucaparib 10 µM, 100% = cells with rucaparib alone.
The mark [19] stands for this setting: at 0.00488 µM, OCI-C5x cells, without rucaparib.
The mark [20] stands for this setting: at 0.00488 µM, OCI-P5x cells, with rucaparib 20 µM, 100% = cells with rucaparib alone.
Where [21] appears, read: at 0.00488 µM, OCI-P5x cells, without rucaparib.
Where [22] appears, read: at 0.0195 µM, OCI-C5x cells, with rucaparib 10 µM, 100% = cells with rucaparib alone.
Where [23] appears, read: at 0.0195 µM, OCI-C5x cells, without rucaparib.
Setting [24] is: at 0.0195 µM, OCI-P5x cells, with rucaparib 20 µM, 100% = cells with rucaparib alone.
Where [25] appears, read: at 0.0195 µM, OCI-P5x cells, without rucaparib.
Setting [26] is: at 0.0781 µM, OCI-C5x cells, with rucaparib 10 µM, 100% = cells with rucaparib alone.
Setting [27] is: at 0.0781 µM, OCI-C5x cells, without rucaparib.
[28] abbreviates: at 0.0781 µM, OCI-P5x cells, with rucaparib 20 µM, 100% = cells with rucaparib alone.
Where [29] appears, read: at 0.0781 µM, OCI-P5x cells, without rucaparib.
The mark [30] stands for this setting: at 0.313 µM, OCI-C5x cells, with rucaparib 10 µM, 100% = cells with rucaparib alone.
Where [31] appears, read: at 0.313 µM, OCI-C5x cells, without rucaparib.
[32] abbreviates: at 0.313 µM, OCI-P5x cells, with rucaparib 20 µM, 100% = cells with rucaparib alone.
Where [33] appears, read: at 0.313 µM, OCI-P5x cells, without rucaparib.
[34] abbreviates: at 1.25 µM, OCI-C5x cells, with rucaparib 10 µM, 100% = cells with rucaparib alone.
Where [35] appears, read: at 1.25 µM, OCI-C5x cells, without rucaparib.
Where [36] appears, read: at 1.25 µM, OCI-P5x cells, with rucaparib 20 µM, 100% = cells with rucaparib alone.
Where [37] appears, read: at 1.25 µM, OCI-P5x cells, without rucaparib.
Setting [38] is: at 5 µM, OCI-C5x cells, with rucaparib 10 µM, 100% = cells with rucaparib alone.
[39] abbreviates: at 5 µM, OCI-C5x cells, without rucaparib.
Setting [40] is: at 5 µM, OCI-P5x cells, with rucaparib 20 µM, 100% = cells with rucaparib alone.
The mark [41] stands for this setting: at 5 µM, OCI-P5x cells, without rucaparib.

For `CC(=O)O[C@@]12CO[C@@H]1C[C@H](O)[C@@]1(C)C(=O)[C@H](O)C3=C(C)[C@@H](OC(=O)C(O)[C@@H](NC(=O)OC(C)(C)C)c4ccccc4)C[C@@](O)([C@@H](OC(=O)c4ccccc4)[C@H]21)C3(C)C` (stereo partly drawn), the call in test [1], in test [2] and in [3] was inactive.
As for `COc1cccc2c1CCCC2CCCN1CCN(C2CCCCC2)CC1` (stereo not drawn), the molecule was classed as inactive in test [1]. Moreover, the AC50 in [2] was 18.7 µM (active). Besides, in test [4], the SSMD is -2.1, the cell count was found to be 5730 and the plate-normalised HSF1 focus index is 0.878 (inactive).
With `C/C=C(/C)C(=O)O[C@H]1C(C)=C[C@]23C(=O)[C@@H](C=C(CO)[C@@H](O)[C@]12O)[C@H]1[C@@H](C[C@H]3C)C1(C)C`, the molecule was called inactive in test [1]. Further, in [3], the half-maximal activity concentration (AC50) is 20.9 µM (active).
Regarding `COc1ccc(COc2cc3oc(=O)c4cc(C(C)O)ccc4c3cc2OC)cc1` (stereo not drawn), the outcome in [1], in test [5] and in [6] was inactive. In addition, the fold change is 0.923 (inactive) in [7] (stronger effect = lower value, cell number ratio, induced over uninduced) and 1.45 in test [7] (measured here: relative caspase fold change +Dox/-Dox). Further, the cell count in test [7] (measured here: total cells with miR-34 induction, stronger effect = lower value) turned out to be 7360; in [7] (measured here: total cells without miR-34 induction) it was 7980; in test [4] it was 7240. In [4], the SSMD was -0.619. The plate-normalised HSF1 focus index in test [4] is 0.961 (inactive). For the same molecule, the z-score in test [8] (MELAS cybrid survival, CellTiter-Glo 48 h, stronger effect = higher value) is -0.463 (inactive); in test [8] (Rieske KO mouse fibroblast survival, CellTiter-Glo 72 h) it was 0.921. The viability is 108% (inactive) in [9] (setting [10]); 122% (inactive) in [9] (setting [11]); 103% (inactive) in test [9] (setting [12]); 97.5% (active) in test [9] (setting [13]); 119% (inactive) in test [9] (setting [14]); 114% (inactive) in [9] (setting [15]). The viability in test [9] (setting [16]) was 108% (inactive); in test [9] (setting [17]), 98% (active); in test [9] (setting [18]) it was 121% (inactive); in test [9] (setting [19]), 104% (inactive); in test [9] (setting [20]) it was 98.6% (active); in test [9] (setting [21]), 101% (inactive). In addition, the viability in test [9] (setting [22]) is 118% (inactive); in [9] (setting [23]), 118% (inactive); in [9] (setting [24]), 99.9% (active); in test [9] (setting [25]), 98.3% (active); in test [9] (setting [26]), 122% (inactive); in test [9] (setting [27]), 114% (inactive). The viability in [9] (setting [28]) was 103% (inactive); in test [9] (setting [29]), 96% (active); in [9] (setting [30]), 113% (inactive); in test [9] (setting [31]), 100% (inactive); in [9] (setting [32]) it was 102% (inactive); in [9] (setting [33]), 92.5% (active). The viability in test [9] (setting [34]) was 126% (inactive); in [9] (setting [35]), 107% (inactive); in test [9] (setting [36]), 103% (inactive); in test [9] (setting [37]), 94.4% (active); in [9] (setting [38]) it was 132% (inactive); in test [9] (setting [39]), 130% (inactive). Moreover, the values for the viability in [9] (setting [40]) and in test [9] (setting [41]) were 92.1% (active) and 90.6% (active), respectively.
For `CCn1c(-c2nonc2N)nc2c(C#CC(C)(C)O)ncc(OC[C@H]3CCCNC3)c21`, the AC50 in test [1] was 16.6 µM (active); in [2] it was 7.43 µM (active); in test [5], 2.35 µM (active). In [6], the half-inhibitory concentration (IC50) was 16.6 µM (active). The SSMD in test [4] was 1.18. This molecule also showed a cell count in test [4] of 6930. In addition, in test [4], the plate-normalised HSF1 focus index is 1.06 (inactive). The viability was 119% (inactive) in test [9] (setting [10]); 119% (inactive) in test [9] (setting [11]); 98.8% (active) in [9] (setting [12]); 93.1% (active) in [9] (setting [13]); 129% (inactive) in test [9] (setting [14]); 125% (inactive) in [9] (setting [15]). Besides, the viability is 100% (inactive) in test [9] (setting [16]); 99.7% (active) in test [9] (setting [17]); 133% (inactive) in test [9] (setting [18]); 119% (inactive) in [9] (setting [19]); 109% (inactive) in test [9] (setting [20]); 99.7% (active) in [9] (setting [21]). Besides, the viability in test [9] (setting [22]) is 118% (inactive); in [9] (setting [23]), 125% (inactive); in [9] (setting [24]), 107% (inactive); in test [9] (setting [25]), 109% (inactive); in test [9] (setting [26]), 124% (inactive); in [9] (setting [27]) it was 119% (inactive). Further, the viability in test [9] (setting [28]) was 89.1% (active); in [9] (setting [29]), 101% (inactive); in [9] (setting [30]), 113% (inactive); in test [9] (setting [31]) it was 131% (inactive); in test [9] (setting [32]), 85.8% (active); in test [9] (setting [33]) it was 109% (inactive). Further, the viability in test [9] (setting [34]) is 114% (inactive); in [9] (setting [35]) it was 136% (inactive); in test [9] (setting [36]), 72.5% (active); in test [9] (setting [37]), 90.8% (active); in [9] (setting [38]), 94.5% (active); in test [9] (setting [39]) it was 128% (inactive). Besides, the figures for the viability in test [9] (setting [40]) and in [9] (setting [41]) were 67.2% (active) and 68.3% (active), respectively.

For the origin of these results see PubChem BioAssay.
